# Assay outcomes deposited in PubChem BioAssay by National Center for Advancing Translational Sciences (NCATS).
# Hits are enriched below; roughly 6.1% of the tested compounds scored in any of these assays.
# D1 PAM = Potentiators of Human D1 Dopamine Receptor: qHTS. potentiation, % at 10 µM. 360,000 tested, 0.036% active. HEK293 TREx D1 cells, calcium flux, dopamine EC20 potentiation; in the data active = potentiation above about 30%; note: 0% is about no effect
# Target sequence (P21728 whole entry, looked up): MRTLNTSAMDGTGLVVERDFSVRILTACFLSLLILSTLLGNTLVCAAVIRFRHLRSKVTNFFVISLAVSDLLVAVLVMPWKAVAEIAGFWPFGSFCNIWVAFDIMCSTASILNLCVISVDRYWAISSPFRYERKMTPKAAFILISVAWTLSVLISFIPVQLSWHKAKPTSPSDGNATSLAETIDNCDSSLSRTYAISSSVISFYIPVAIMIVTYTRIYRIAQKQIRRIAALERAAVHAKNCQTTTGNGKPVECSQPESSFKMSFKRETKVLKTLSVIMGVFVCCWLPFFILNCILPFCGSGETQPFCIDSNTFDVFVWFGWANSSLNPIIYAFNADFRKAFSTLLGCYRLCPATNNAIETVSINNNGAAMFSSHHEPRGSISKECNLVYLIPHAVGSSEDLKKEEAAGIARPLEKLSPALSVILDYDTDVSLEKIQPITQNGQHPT
# D3 antag = qHTS of D3 Dopamine Receptor Antagonist: qHTS; D(3) dopamine receptor (Homo sapiens), P35462; 360,000 tested, 2.5% active; D3R cells, DiscoveRx beta-arrestin luminescence, antagonist mode; hits give low values; max response, negative = inhibition, %; AID 652054, 2013; in the data active = max response below about -50%; inconclusive = no clear call, values can overlap the other calls; note: % is set by controls: 0 for no effect and ±100 for the full control effect
#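 Cells expressing the human receptor were seeded at 1500 cells/well, incubated overnight at 37 degrees C in 5% CO2, then exposed to library compounds with dopamine controls for 90 minutes at 37 degrees C before luminescent detection.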
# DRD3 agonist = qHTS of D3 Dopamine Receptor Agonist: qHTS. D(3) dopamine receptor (Homo sapiens), P35462. D3R DiscoveRx beta-arrestin cells, luminescence, 90 min. 410,000 tested, 0.58% active. max activation, %; in the data active = max activation above about 30%; note: 0% is about no effect
#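 Agonist-mode cell screen: cells plated at 1500/well and incubated overnight at 37 °C, then exposed to library compounds for 90 min at 37 °C. Detection reagent was added for 30–60 min at room temperature, and luminescence was read.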
# D1 agonist = Allosteric Agonists of the Human D1 Dopamine Receptor: qHTS; D(1A) dopamine receptor (Homo sapiens), P21728; HEK293 T-REx D1 cells, calcium flux, agonist mode; activation, % at 2 µM; 360,000 tested, 1% active; AID 504660, 2011; in the data active = activation above about 30%; note: 0% is about no effect
#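 Agonism was scored from calcium flux recorded over 180 s (1 read/s) after pintool compound addition, following a 10-cycle baseline. Cells were inducible force-coupled HEK293 TREx D1, plated overnight at 30 C and loaded with no-wash calcium dye.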
# D1 antag = Antagonist of Human D 1 Dopamine Receptor: qHTS; D(1A) dopamine receptor (Homo sapiens), P21728; HEK293 TREx D1 cells, calcium flux, dopamine EC80; hits give low values; activity change, negative = inhibition, % at 10 µM; 360,000 tested, 3.2% active; in the data active = activity change below about -30%; note: % is set by controls: 0 for no effect and ±100 for the full control effect
#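 Antagonism measured as reduced calcium response to an EC80 dopamine addition following 180 s compound pre-read; cells were inducible HEK293 Trex D1 plated overnight at 30 C, read kinetically at 1 cycle/sec.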
# * hit, by the source's call; ? = inconclusive; nt = no result given; ! = a repeat was not active.
SMILES,D1 PAM,D3 antag,DRD3 agonist,D1 agonist,D1 antag
Cc1ccc(NC(=O)Cn2c(=O)c3ccc(Cl)cc3n3nncc23)cc1,3,nt,9,1,3
O=C(CN1CCN(c2ccccc2F)CC1)c1c[nH]c2ccc(F)cc12,-5,-10,-4,5,nt
Cc1ccc(C(=O)C2CCNCC2)cc1,2,-65*,-6,-1,6
Cc1ccccc1OCC(=O)Nc1ccc2nc(SCC(=O)N3CCCC3)sc2c1,-2,nt,1,3,-3
Cc1c(C)c2c(c(C)c1OC(=O)CCC(=O)OCCO)CC[C@@](C)(CCC[C@H](C)CCC[C@H](C)CCCC(C)C)O2,nt,nt,-18,nt,nt
COc1cccc(NC(=O)Nc2ccc(CC(=O)O)cc2)c1,-1,-6,-3,1,2
COc1ccc(CCC(C)NC2C3CC4CC(C3)CC2C4)cc1 (centres undefined),0,-97*,-60,10,-71*
O=C(CSc1nc2ccccc2[nH]1)NC(=O)NCc1ccco1,-9,-11,0,0,-40*
O=c1cc(NS(=O)(=O)c2ccccc2)nc(SCc2ccc(Cl)cc2)[nH]1,-6,9,10,18,-36*
COc1ncnc2c1sc1nc(-c3ccccc3)c3c(c12)CCCC3,5,9,37*,2,23
O=C(COC(=O)[C@@H]1CC(O)CN1S(=O)(=O)c1ccccc1[N+](=O)[O-])Nc1ccc2ccccc2c1 (some centres undefined),-7,8,5,2,-32*
CCN(C(=O)Cn1c(=O)n(Cc2ccc3c(c2)OCO3)c(=O)c2ccc(C(=O)NC3CCCCC3)cc21)c1cccc(C)c1,-2,nt,7,7,-54*
COc1cccc(CNC(=O)c2cc3c(=O)n(Cc4cccnc4)ccc3nc2C)c1,-6,nt,-17,1,-2
COc1cccc(CNC(=O)CN2CCC(c3nc4ccc(C)cc4[nH]3)CC2)c1,-2,-7,-2,0,-38*
COc1ccc2nc3sc(C(=O)N4CCN(c5ccccc5)CC4)cc3cc2c1,-1,nt,0,1,-59*
COc1cc(OC)c(NC(=O)CCS(=O)(=O)c2ccc3c(c2)oc(=O)n3C)cc1Cl,-1,nt,14,1,9
O=C(c1ccco1)N1CCN(Cc2ccc(Cl)cc2)CC1,nt,3,-5,nt,nt
C/C(=N\NC(=O)c1cc(C)nc2ccccc12)c1cccs1,-2,-9,0,-1,-5
O=C(c1ccc2c(c1)N(Cc1ccc(Cl)cc1)C(=O)c1ccccc1S2(=O)=O)N1CCC(Cc2ccccc2)CC1,-2,nt,6,7,-14
CC(C)OC(=O)NC(c1ccccc1)C(Cl)(Cl)Cl (centres undefined),-11,-50*,4,3,-19
Clc1ccc(CSc2nnc(CNc3cccc(Cl)c3)o2)cc1,1,-57*,-21,3,2
CC(C)COc1ccc(C(=O)Nc2ccc(NC(=O)c3ccco3)cc2)cc1,-1,2,-7,3,-35*
CCOC(=O)c1cc(-c2ccc(OC(F)F)cc2)nc2c1c(=O)[nH]c(=O)n2C,-2,7,1,3,-5
CC(C)CCNC(=O)CN1C(=O)CSc2ccc(S(=O)(=O)N3CCC(C)CC3)cc21,4,nt,-14,-1,-10
CCSC1=N/C(=C\c2ccccc2)C(=O)N1c1ccc(OC)cc1,-4,-25,5,4,-2
SMILES,D1 PAM,D3 antag,DRD3 agonist,D1 agonist,D1 antag
O=[N+]([O-])c1cccc2nc(-c3ccccc3)c(-c3ccccc3)nc12,-4,-5,-21,5,5
CC1=C/C(=N\OS(=O)(=O)c2ccccc2)C(C)=CC1=O,-5,-73*,-1,8,-27
CCC(CO)Oc1cc(NC(=O)c2ccc([N+](=O)[O-])cc2)c2ncn(C(C)C)c2c1 (centres undefined),nt,-61*,2,nt,nt
COc1ccc(OC)c(Nc2nc(-c3cccs3)cs2)c1,-2,6,-8,0,15
OC(COCC1COc2ccccc2O1)CN1CCN(c2ccccn2)CC1 (centres undefined),-2,-24,75*!,1,4
CN1CC(=O)NC1=N,nt,nt,9,nt,nt
COc1ccc(N2CCN(C(=O)c3ccccc3)CC2)c([N+](=O)[O-])c1,-1,-14,2,2,6
